According to PubChem BioAssay (NCI):
About 83,000 compounds went through this panel and 20% of them were active in at least one assay; those are over-represented in the sample as a whole.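 Interpretation: 100, growth as untreated; towards 0, rising growth inhibition; 0, no net growth; 0 to -100, cell death. Compounds scoring below 10 were considered active.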 Active and inactive are the calls of the source.

Experiments:
Assay in all cases: NCI-60 one-dose screen, 48 h (100 = growth as untreated, 0 = no growth, -100 = all killed)
SK-MEL-2 melanoma = settings: 10 µM unless noted
SN12C renal = settings: 10 µM unless noted
UO-31 renal = settings: 10 µM unless noted
TK-10 renal = settings: 10 µM unless noted
ACHN renal = settings: 10 µM unless noted
CAKI-1 renal = settings: 10 µM unless noted
A498 renal = settings: 10 µM unless noted
CCRF-CEM leukemia = settings: 10 µM unless noted
MOLT-4 leukemia = settings: 10 µM unless noted
SR leukemia = settings: 10 µM unless noted
RPMI-8226 leukemia = settings: 10 µM
OVCAR-8 ovarian = settings: 10 µM unless noted
OVCAR-5 ovarian = settings: 10 µM unless noted
OVCAR-4 ovarian = settings: 10 µM unless noted
SK-OV-3 ovarian = settings: 10 µM
IGROV1 ovarian = settings: 10 µM unless noted
OVCAR-3 ovarian = settings: 10 µM unless noted
HS 578T breast = settings: 10 µM unless noted
NCI/ADR-RES ovarian = settings: 10 µM unless noted

Measured: growth

O=C(Nc1ccc(Cl)c(Cl)c1)NC(CO)(CO)CO
inactive: SK-MEL-2 melanoma 100% | SN12C renal 102% | UO-31 renal 73.9% | TK-10 renal 113% | ACHN renal 97.7% | CAKI-1 renal 91% | A498 renal 83.8% | CCRF-CEM leukemia 93.3% | MOLT-4 leukemia 98.3% | SR leukemia 101% | RPMI-8226 leukemia 96.7% | OVCAR-8 ovarian 96.8% | OVCAR-5 ovarian 94.7% | OVCAR-4 ovarian 110% | SK-OV-3 ovarian 95.5% | IGROV1 ovarian 100% | OVCAR-3 ovarian 104% | HS 578T breast 96% | NCI/ADR-RES ovarian 100%

CCC(=O)Nc1nnc(Cc2ccc(OC)c(OC)c2)s1
inactive: UO-31 renal 19.6% | A498 renal 85.2% | CCRF-CEM leukemia 38.3% | MOLT-4 leukemia 48.9% | RPMI-8226 leukemia 15.6% | OVCAR-5 ovarian 85.9% | SK-OV-3 ovarian 24.7% | IGROV1 ovarian 30.1% | NCI/ADR-RES ovarian 81.3%
active: SK-MEL-2 melanoma -6.77% | SN12C renal 2.77% | TK-10 renal -37.7% | ACHN renal 4.03% | CAKI-1 renal -33.6% | SR leukemia -18.1% | OVCAR-8 ovarian -32.6% | OVCAR-3 ovarian -45.3% | HS 578T breast -13%

Fc1ccccc1Nc1ccc2nnc(-c3ccncc3)n2n1
inactive: SK-MEL-2 melanoma 92.8% | SN12C renal 103% | UO-31 renal 88% | TK-10 renal 114% | ACHN renal 99.6% | CAKI-1 renal 102% | A498 renal 95.6% | CCRF-CEM leukemia 96.1% | MOLT-4 leukemia 98.8% | SR leukemia 89.4% | RPMI-8226 leukemia 95.4% | OVCAR-8 ovarian 103% | OVCAR-5 ovarian 97.3% | OVCAR-4 ovarian 107% | SK-OV-3 ovarian 107% | IGROV1 ovarian 105% | OVCAR-3 ovarian 108% | HS 578T breast 105% | NCI/ADR-RES ovarian 99.2%

COc1ccc(-c2c3c(N)c4c(nc3nc3c2c(C)nn3-c2ccccc2)CCCCC4)cc1
active: RPMI-8226 leukemia -4.18%
inactive: SK-MEL-2 melanoma 83.3% | SN12C renal 93% | UO-31 renal 61.6% | TK-10 renal 74.8% | ACHN renal 77.9% | CAKI-1 renal 84.2% | A498 renal 87.9% | CCRF-CEM leukemia 48% | MOLT-4 leukemia 49.5% | SR leukemia 54.1% | OVCAR-8 ovarian 83.2% | OVCAR-5 ovarian 86.3% | OVCAR-4 ovarian 67.8% | SK-OV-3 ovarian 85.6% | IGROV1 ovarian 86.7% | OVCAR-3 ovarian 72.6% | HS 578T breast 101% | NCI/ADR-RES ovarian 86.9%

O/N=C/c1cccs1
inactive: SK-MEL-2 melanoma 116% | SN12C renal 106% | UO-31 renal 89.1% | TK-10 renal 118% | ACHN renal 97% | CAKI-1 renal 91.7% | A498 renal 102% | CCRF-CEM leukemia 101% | MOLT-4 leukemia 85.5% | SR leukemia 96.8% | RPMI-8226 leukemia 112% | OVCAR-8 ovarian 98.3% | OVCAR-5 ovarian 100% | OVCAR-4 ovarian 115% | SK-OV-3 ovarian 118% | IGROV1 ovarian 108% | OVCAR-3 ovarian 119% | HS 578T breast 116% | NCI/ADR-RES ovarian 121%

Cc1nn(-c2ccccc2)c2nc3nc4c(c(N)c3c(-c3ccc(Cl)cc3)c12)CCC4
inactive: SK-MEL-2 melanoma 96.8% | SN12C renal 105% | UO-31 renal 75.2% | TK-10 renal 105% | ACHN renal 51.1% | CAKI-1 renal 93.1% | A498 renal 92.4% | CCRF-CEM leukemia 21.7% | MOLT-4 leukemia 90.4% | RPMI-8226 leukemia 82.3% | OVCAR-8 ovarian 83% | OVCAR-5 ovarian 93.2% | OVCAR-4 ovarian 101% | SK-OV-3 ovarian 98.6% | IGROV1 ovarian 84.5% | OVCAR-3 ovarian 111% | HS 578T breast 99.5% | NCI/ADR-RES ovarian 95.2%
active: SR leukemia -25.9%

COc1nc2c(cc1S(=O)(=O)c1ccccc1)CCc1c-2cnn1-c1ccccc1
active: UO-31 renal -65.3%
inactive: SK-MEL-2 melanoma 83.4% | SN12C renal 77.9% | TK-10 renal 67.9% | ACHN renal 71.1% | CAKI-1 renal 58.2% | A498 renal 54.6% | CCRF-CEM leukemia 68.6% | MOLT-4 leukemia 54.5% | SR leukemia 45.4% | RPMI-8226 leukemia 62.6% | OVCAR-8 ovarian 76.4% | OVCAR-5 ovarian 81.1% | OVCAR-4 ovarian 76.7% | SK-OV-3 ovarian 87.2% | IGROV1 ovarian 79.6% | HS 578T breast 85.2% | NCI/ADR-RES ovarian 80.8%

Cc1nc2cc(Nc3nc(Nc4ccc(F)cc4)nc(N4CCN(C)CC4)n3)ccc2n1Cc1ccccc1
inactive: SN12C renal 34.9% | CAKI-1 renal 18.6% | A498 renal 29.2% | OVCAR-8 ovarian 11.6% | OVCAR-5 ovarian 42.9% | SK-OV-3 ovarian 68.7% | IGROV1 ovarian 24.6% | NCI/ADR-RES ovarian 43.1%
active: SK-MEL-2 melanoma -20.5% | UO-31 renal -29% | TK-10 renal -12.1% | ACHN renal 9.69% | CCRF-CEM leukemia -7.07% | MOLT-4 leukemia 1.11% | SR leukemia -21.6% | RPMI-8226 leukemia -40.2% | OVCAR-4 ovarian -7.19% | OVCAR-3 ovarian -35.6% | HS 578T breast -19.4%
